# Data as given in ChEMBL document CHEMBL3988442, “University of Dundee, Small-Polar-MMV Screening Library” (2021).
# Out of some 69,000 compounds screened, about 1,000 (1.4%) showed an effect of 50% or more. The sample holds strong results, similar compounds and a random draw of the others, so the mix is not that of the screen.
# System: Leishmania donovani
# Assay: Leishmania intramacrophage assay
# Type: functional, organism-based
# Design: scale not given: in the data most compounds retested in dose-response had high values
structure (smiles),measurement,setting,value
O=C(O)C(F)(F)F.O=C1COC2(CCN(S(=O)(=O)C3CC3)CC2)CN1c1cccnc1,Percent Effect,"30.3 µM, […]",-7.696%
COc1ccc(C)nc1NC(=O)Cc1c(C)nn(C)c1C,Percent Effect,"30.3 µM, […]",1.753%
CC(C)NC(=O)c1ccc2nnc(C3CCN(S(C)(=O)=O)C3)n2c1 (stereo not drawn),Percent Effect,"30.3 µM, […]",33.79%
CC(Cn1cncn1)NC(=O)N1CC2(CCCC2)c2ccccc21 (stereo not drawn),Percent Effect,"30.3 µM, […]",3.028%
COc1ccc(C2CCCN2C(=O)NCCNc2ncccn2)cc1 (stereo not drawn),Percent Effect,"30 µM, 30.03 µM",9.2%
COc1ccc(C2CCCN2C(=O)NCCCn2cccn2)cc1 (stereo not drawn),Percent Effect,"30.3 µM, […]",9.048%
COc1ccc(C2CCCN2C(=O)NCCNc2ccccn2)cc1 (stereo not drawn),Percent Effect,"30.3 µM, […]",69.63%
CC(=O)c1cccc(-n2nc(C(C)=O)c(C(C)=O)c2C)c1,Percent Effect,"30.3 µM, […]",-0.2536%
COC[C@@]12CC[C@@H](N3CCOCC3)C[C@H]1CCN(c1ncccc1Cl)C2,Percent Effect,"30 µM, 30.03 µM",52.08%
COC[C@@]12CC[C@@H](N3CCOCC3)C[C@H]1CCN(c1ncccc1F)C2,Percent Effect,"30.3 µM, […]",25.63%
COC[C@@]12CC[C@@H](N3CCOCC3)C[C@H]1CCN(c1ncccc1C)C2,Percent Effect,"30.3 µM, […]",25.83%
CC(c1nccs1)N(C)C(=O)c1cc(CN(C)Cc2ccccc2)on1 (stereo not drawn),Percent Effect,"30.3 µM, […]",13.49%
Cc1cnn(CC2CCCN2C(=O)c2cc(Cl)ccc2F)c1 (stereo not drawn),Percent Effect,"30 µM, 30.03 µM",-5.128%
Nc1ncc2c(n1)CN(C1CCCC1)C2=O,Percent Effect,"30 µM, 30.03 µM",22.17%
CC1CCC(N2Cc3nc(N)ncc3C2=O)CC1 (stereo not drawn),Percent Effect,"30.3 µM, […]",-33.84%
CN1CCC(N2Cc3nc(N)ncc3C2=O)CC1,Percent Effect,"30.3 µM, […]",54.63%
CCC1=NN2C(=N)/C(=C\c3cccn3-c3ccc(Cl)cc3)C(=O)N=C2S1,Percent Effect,"30.3 µM, […]",-2.316%
CCN1C(=O)CC[C@@H]2[C@H]1CCN2S(=O)(=O)Cc1ccc(C)cc1,Percent Effect,"30.3 µM, […]",17.88%
Cl.Fc1cccc(F)c1Cn1c(C2CCNCC2)cc2cccnc21,Percent Effect,"30.3 µM, […]",57.89%
Cl.Fc1cccc(F)c1Cn1c(C2CCCNC2)cc2cccnc21 (stereo not drawn),Percent Effect,"30.3 µM, […]",-15.48%
Cl.Fc1ccccc1Cn1c(C2CCNCC2)cc2cccnc21,Percent Effect,"30.3 µM, […]",43.21%
Cc1nc(Nc2ncccn2)cc(C2CCN(CC(C)C)C2)n1 (stereo not drawn),Percent Effect,"30.3 µM, […]",2.022%
CN1CSC[C@H]1C(=O)N1CCN(Cc2cccc(F)c2)CC1,Percent Effect,"30.3 µM, […]",4.358%
CN(Cc1nnnn1C1CC1)CC1COc2ccccc2O1 (stereo not drawn),Percent Effect,"30.3 µM, […]",4.21%
Cc1cc(N(C)CCCn2cccn2)nc(N)n1,Percent Effect,"30.3 µM, […]",27.03%
CCN1CC(CN(C)c2cc(C)nc(N)n2)Oc2ccccc21 (stereo not drawn),Percent Effect,"30.3 µM, […]",84.12%
Cc1cc(N(C)CC2COc3ccccc3O2)nc(C)n1 (stereo not drawn),Percent Effect,"30.3 µM, […]",59.02%
CN(Cc1nc(CC2CC2)no1)CC1COc2ccccc2O1 (stereo not drawn),Percent Effect,"30.3 µM, […]",-8.353%
Cc1cc(N(C)CC2COc3ccccc3O2)nc(N)n1 (stereo not drawn),Percent Effect,"30.3 µM, […]",51.06%
Cc1csc(CN2CC(CO)Oc3ccccc32)n1 (stereo not drawn),Percent Effect,"30.3 µM, […]",-4.409%
COc1ccccc1OCCCN(C)c1cc(C)nc(N)n1,Percent Effect,"30.3 µM, […]",16.27%
CN(CC1COc2ccccc2O1)C(=O)C1=NN(C)C(=O)CC1 (stereo not drawn),Percent Effect,"30.3 µM, […]",18.48%
COc1ccccc1CNC(=O)N1CCCC(NS(C)(=O)=O)C1 (stereo not drawn),Percent Effect,"30 µM, 30.03 µM",-10.5%
Br.O=C(O)c1csc(NCCc2ccccc2)n1,Percent Effect,"30.3 µM, […]",-6.16%
CC(C)n1cnnc1CNC(=O)c1cnn(-c2ccccc2)c1,Percent Effect,"30.3 µM, […]",5.112%
Cc1nn(C)c(C)c1NC(=O)CN1CCOC(Cn2cccn2)C1 (stereo not drawn),Percent Effect,"30.3 µM, […]",7.584%
Cc1nn(C)c(C)c1NC(=O)CN1CCOC(CN(C)C)C1 (stereo not drawn),Percent Effect,"30.3 µM, […]",51.92%
Cc1cc(NC(=O)CN2CCOC(CN(C)C)C2)n(C)n1 (stereo not drawn),Percent Effect,"30.3 µM, […]",9.756%
CCC[C@@H]1CN(c2cncc(C(=O)N3CCOCC3)n2)C[C@H]1N(C)C,Percent Effect,"30.3 µM, […]",5.453%
FC(F)(F)CCc1ccnc(N2CCN(CCc3ccncc3)CC2)n1,Percent Effect,"30.3 µM, […]",-20.06%
NC(=O)c1cccc(CCNCc2cnc(-c3cccs3)s2)c1,Percent Effect,"30.3 µM, […]",8.667%
Cc1nn(C)c2ncnc(N3CCC(O)(CN4CCCC4)CC3)c12,Percent Effect,"30.3 µM, […]",8.338%
CC[C@@H](C)[C@H](NC(=O)CCn1cc(C(C)=O)c2ccccc21)C(=O)O,Percent Effect,"30.3 µM, […]",56.09%
CC(=O)c1cn(CCC(=O)N[C@H](C(=O)O)C(C)C)c2ccccc12,Percent Effect,"30 µM, 30.03 µM",8.027%
CC(=O)c1cn(CCC(=O)N[C@@H](CC(C)C)C(=O)O)c2ccccc12,Percent Effect,"30.3 µM, […]",32.27%
CCC1=N[C@@]2(CC[C@@H]3CN(CC4CC4)C[C@@H]32)C(=O)N1C.O=C(O)C(F)(F)F,Percent Effect,"30 µM, 30.03 µM",21.68%
Cc1ccc2cccc(S(=O)(=O)N(C)C3CCCN(C)C3)c2n1 (stereo not drawn),Percent Effect,"30.3 µM, […]",25.11%
CN(C1CCCN(c2ccccn2)C1)S(C)(=O)=O (stereo not drawn),Percent Effect,"30.3 µM, […]",25.41%
CN1CCCC(N(C)S(=O)(=O)c2cccc3ncccc23)C1 (stereo not drawn),Percent Effect,"30.3 µM, […]",59.16%
O=C(CNc1cc(-n2cnnn2)ccc1F)NCc1ccccc1,Percent Effect,"30.3 µM, […]",43.45%
CCOc1ccccc1CCN1Cc2ncccc2C1=O,Percent Effect,"30.3 µM, […]",-1.003%
Cc1nn(C)c(C)c1C1CCCN1c1ncnc2sccc12 (stereo not drawn),Percent Effect,"30.3 µM, […]",33.23%
COc1c(C2CCCN2c2ncnc3sccc23)c(C)nn1C (stereo not drawn),Percent Effect,"30.3 µM, […]",26.6%
Cc1nn(C)c(Cl)c1C1CCCN1c1ncnc2sccc12 (stereo not drawn),Percent Effect,"30 µM, 30.03 µM",51.25%
CC(=O)C(Cc1ccccc1)NC(=O)CSc1nccn1C1CC1 (stereo not drawn),Percent Effect,"30.3 µM, […]",7.269%
CC(=O)N1CCC2(CCN(Cc3cccc(F)c3)CC2)CC1.O=C(O)C(F)(F)F,Percent Effect,"30.3 µM, […]",20%
Cc1noc(C)c1CN1CCO[C@H]2CN(C(=O)C3CCOCC3)C[C@H]21.O=C(O)C(F)(F)F,Percent Effect,"30.3 µM, […]",32.17%
CCC(=O)N1CCC2(CCN(Cc3cccc(F)c3)CC2)CC1.O=C(O)C(F)(F)F,Percent Effect,"30.3 µM, […]",2.147%
Cc1noc(C)c1CN1CCO[C@H]2CN(Cc3cccc(F)c3)C[C@H]21.O=C(O)C(F)(F)F.O=C(O)C(F)(F)F,Percent Effect,"30.3 µM, […]",56.73%
Cc1noc(C)c1CN1CCN(Cc2ccncc2)c2ncccc2C1.O=C(O)C(F)(F)F.O=C(O)C(F)(F)F.O=C(O)C(F)(F)F,Percent Effect,"30 µM, 30.03 µM",-14.87%
Cc1noc(C)c1CN1CCN(Cc2cccnc2)c2ncccc2C1.O=C(O)C(F)(F)F.O=C(O)C(F)(F)F.O=C(O)C(F)(F)F,Percent Effect,"30.3 µM, […]",57.48%
Cc1noc(C)c1CN1CCN(CC2CC2)c2ncccc2C1.O=C(O)C(F)(F)F.O=C(O)C(F)(F)F,Percent Effect,"30 µM, 30.03 µM",23.02%
Cc1noc(C)c1CN1CCC2(CCN(Cc3cccc(F)c3)CC2)C1.O=C(O)C(F)(F)F.O=C(O)C(F)(F)F,Percent Effect,"30.3 µM, […]",59.23%
Cc1noc(C)c1CN1CCO[C@H]2CN(Cc3ccc(F)cc3)C[C@H]21.O=C(O)C(F)(F)F.O=C(O)C(F)(F)F,Percent Effect,"30.3 µM, […]",23.07%
Cc1ccc(-c2nc(C(=O)N(C)CC(=O)N(C)C)cs2)c(C)c1,Percent Effect,"30.3 µM, […]",-31.91%
CCS(=O)(=O)N1CCC(NCC2CNc3cc(C)nn3C2)CC1 (stereo not drawn),Percent Effect,"30.3 µM, […]",-7.273%
CC(=O)N1CC(=O)N(c2ccsc2)CC12CCN(Cc1ccoc1)C2 (stereo not drawn),Percent Effect,"30.3 µM, […]",14.63%
CC1CN(C)CCN1C(=O)c1ccn(-c2cccc(F)c2)n1 (stereo not drawn),Percent Effect,30 µM,3.559%
CCc1nnc(CNC2CCc3nc(C(C)C)nn3C2)o1 (stereo not drawn),Percent Effect,"30.3 µM, […]",-6.024%
Cc1csc(-c2ccc(NC(=O)N3CCOCC3)cc2)n1,Percent Effect,"30.3 µM, […]",-0.9004%
Cc1csc(-c2cccc(NC(=O)N3CCOCC3)c2)n1,Percent Effect,"30.3 µM, […]",24.69%
Cc1csc(NC(=O)c2ccc(NC(=O)N3CCOCC3)cc2)n1,Percent Effect,"30.3 µM, […]",69.81%
CC(c1nc(C2CC2)no1)N(C)Cc1ccc2c(c1)OCCO2 (stereo not drawn),Percent Effect,"30.3 µM, […]",14.22%
COc1ccc2cc(CN(C)C(C)c3nc(C4CC4)no3)ccc2c1 (stereo not drawn),Percent Effect,"30.3 µM, […]",57.64%
COc1ccc2cc(CN(C)C(C)c3nc(C(C)(C)C)no3)ccc2c1 (stereo not drawn),Percent Effect,"30.3 µM, […]",20.66%
CSCc1noc(CNC(=O)c2cc(C)c(C)[nH]c2=O)n1,Percent Effect,"30.3 µM, […]",20.7%
Cc1cnc(NC2CCN(CC(=O)Nc3ccccc3)CC2)nc1C,Percent Effect,"30.3 µM, […]",18.37%
COc1ccnc(NC2CCN(CC(=O)Nc3ccccc3)CC2)n1,Percent Effect,"30.3 µM, […]",-0.8363%
O=C(CN1CCC(Nc2ncccn2)CC1)Nc1ccccc1,Percent Effect,"30.3 µM, […]",51.04%
CCc1nnc(CN(CC)C(=O)C2CC(=O)N(C3CCCC3)C2)o1 (stereo not drawn),Percent Effect,"30.3 µM, […]",-15.82%
Cc1nn(C)c(Oc2ccc(Cl)cc2)c1CN1CCC(CN)C1 (stereo not drawn),Percent Effect,"30.3 µM, […]",74.8%
Cc1nn(C)c(Oc2ccc(Cl)cc2)c1CN1CCOC(CN)C1 (stereo not drawn),Percent Effect,"30.3 µM, […]",3.142%
Cc1nn(C)c(Oc2ccc(Cl)cc2)c1CN1CC[C@H](CO)[C@@H](O)C1,Percent Effect,"30.3 µM, […]",9.933%
Cc1cccc(SC2CCN(C(=O)CCCn3cnnn3)CC2)c1,Percent Effect,"30.3 µM, […]",53.34%
Cc1cccc(SC2CCN(C(=O)CCCS(N)(=O)=O)CC2)c1,Percent Effect,"30.3 µM, […]",24.28%
CC(=O)NCCCC(=O)N1CCC(Sc2cccc(C)c2)CC1,Percent Effect,"30.3 µM, […]",42.91%
CCOCC(=O)N1CSCC1C(=O)N(C)Cc1ccco1 (stereo not drawn),Percent Effect,30 µM,13.38%
CCCc1nc(N2CC[C@@H](c3ccc4ccccc4c3)[C@H](O)C2)no1,Percent Effect,"30.3 µM, […]",50.36%
CCCc1nc(N2CC[C@@H](c3ccc4c(c3)OCO4)[C@H](O)C2)no1,Percent Effect,"30.3 µM, […]",11.09%
Cc1nc(N2CC[C@@H](c3ccc4ccccc4c3)[C@H](O)C2)no1,Percent Effect,"30.3 µM, […]",18.28%
Cc1cc(N2CCc3c(nc(C(C)C)n3C)C2)nc(N)n1,Percent Effect,"30.3 µM, […]",17.43%
Cc1nc(C)n(CC2CCCN(CC(=O)Nc3ccncc3)C2)n1 (stereo not drawn),Percent Effect,30 µM,29.85%
Cc1nc(C)n(CC2CCCN2CC(=O)Nc2ccncc2)n1 (stereo not drawn),Percent Effect,"30.3 µM, […]",50.98%
Cc1nc(C)n(CC2CN(CC(=O)Nc3cccnc3)CCO2)n1 (stereo not drawn),Percent Effect,"30 µM, 30.03 µM",31.54%
Cc1nc(C)n(CC2CCCN2CC(=O)Nc2cccnc2)n1 (stereo not drawn),Percent Effect,"30.3 µM, […]",2.659%
Cc1nc(C)n(CC2CCCCN2CC(=O)Nc2ccncc2)n1 (stereo not drawn),Percent Effect,"30 µM, 30.03 µM",-8.014%
Cc1nc(C)n(CC2CCCN(CC(=O)Nc3cccnc3)C2)n1 (stereo not drawn),Percent Effect,"30.3 µM, […]",59.36%
Cc1nc(CN(C)C2CCCN(Cc3noc(C4CC4)n3)C2)oc1C (stereo not drawn),Percent Effect,30 µM,-8.721%
